The results in this text go back to PubChem BioAssay (NCI).

The structures appear in SMILES notation. This is part of a sample that, as a whole, favours compounds with a hit. Of some 83,000 tested, about 20% had one in any assay.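 Testing used 96-well plates and a 48-hour single-concentration exposure. Example: -40 means 40% of the starting cells died.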 Unmarked numbers belong to inactive results. Active and inactive are the calls of the source. The calls were made as follows: active = growth percent below 10; inactive = the rest.

The test has as its system HOP-62 NSCLC. The experiment in a line: NCI-60 one-dose screen, 48 h (100 = growth as untreated, 0 = no growth, -100 = all killed). The note with it: 10 µM unless noted.
On to `CCCC(=O)CC(C)=O.CCCC(=O)CC(C)=O.[Cu]`, for which the growth is 94.3%.

`COc1cc(C(C)n2cc(-c3ccccc3)nn2)ccc1OC1CCCCC1` (stereo not drawn): the growth is 69.4%.

As for `NC1(N2SC(S)=C3CCCC=C32)CCCCC1`, the growth was 101%.

Take `CCN1CCN(c2cc(C)c3cc(NC(=O)c4ccc(OC)c(OC)c4)ccc3n2)CC1`: the growth was 50.7%.

For `CC(C)[C@H](NC(=O)Cn1cc(C(=O)O)nn1)C(=O)O`, the growth was 108%.

In the case of `C=C[C@@H]1CCC/C=C/[C@@H]2C[C@H](O)C[C@H]2[C@H](O)/C=C/C(=O)O1`, the growth was 19.2%.

As for `COc1ccc(Nc2nc(N/N=C/c3ccc(O)cc3)nc(Nc3ccc([N+](=O)[O-])cc3)n2)cc1`, the growth is 107%.

Regarding `Cc1ccc(CN2CCC(C(=O)Nc3ccc(-c4cc5ccccc5[nH]4)cc3)CC2)o1`, the growth is 97.9%.

Regarding `O=C(Nc1ccc(N2CCNCC2)cc1)c1[nH]ncc1Nc1cc(Oc2ccccc2)ncn1`, the growth is 3.29% (active).

For `CN1C(=O)N(C)C2C1NN=c1s/c(=C\c3ccc([N+](=O)[O-])cc3)c(=O)n12` (stereo not drawn), the growth was 68.9%.

On to `Nc1ccc(-c2nc3cc(Oc4ccc(Oc5ccc6[nH]c(-c7ccc(N)cc7)nc6c5)cc4)ccc3[nH]2)cc1`, for which the growth is 107%.

Turning to `COc1cccc2cc(N(C)c3nc(C)nc4ccsc34)ccc12`, the growth is 17.1%.

Consider `COc1cc(/C=C2\CCC/C(=C\c3cc(CN4CCCCC4)c(O)c(OC)c3)C2=O)cc(CN2CCCCC2)c1O`, for which the growth was 88.1%.

Turning to `CCOC(=O)C1=C(C)N=c2s/c(=C\c3ccccc3O)c(=O)n2C1c1ccc(OC)c2ccccc12` (stereo not drawn), the growth is 29.2%.

Turning to `CCN1C(=O)N(CC)C2Nn3c(s/c(=C4\C(=O)N(C(C)C)c5ccccc54)c3=O)=NC21` (stereo not drawn), the growth was 51.8%.

Take `Cc1c(-c2csc(-n3nc(C(F)(F)F)cc3C(F)(F)F)n2)no[n+]1[O-]`: the growth was 100%.

As for `CC1(O)COCCCCOc2c(CN)cccc2NC(=O)c2nc(cnc2N)-c2ccc(cc2)S(=O)(=O)C(C)(C)C1` (stereo not drawn), the growth was -25.5% (active).

For the molecule `COc1nc2c(c(=O)n1C)N=C1c3ccccc3C(=O)C1C(c1ccccc1)N2` (stereo not drawn), the growth was 86.9%.

For `CS(=O)(=O)Nc1ccc(C(=O)NC(C(=O)NO)c2ccc(-c3cccc(F)c3)cc2)cc1` (stereo not drawn), the growth is 99.1%.

Turning to `COc1cc(C(=O)Nc2ccc(-c3nc4ccccc4[nH]3)cc2)cc(OC)c1OC`, the growth is 42.5%.

On to `Fc1ccc(Oc2ccc(Nc3ncnc4onc(-c5ccccc5)c34)cc2)cc1`, for which the growth is 105%.

As for `CC1=C(CC(=O)c2cccc([N+](=O)[O-])c2)C(=O)c2ccccc2C1=O`, the growth is -67.2% (active).

With `COc1ccc(Cn2cc(Cn3c(=O)c(-c4nc5ccccc5[nH]4)cc4ccccc43)nn2)c(OC)c1OC`, the growth was 9.29% (active).

As to `COc1ccc(Cn2c(Br)c3c(c2Br)-c2nc(N)sc2CC3)cc1`, the growth is 35.5%.

On to `O=C(N/N=C/c1ccccc1O)C(=O)Nc1ccc(F)cc1`, for which the growth was 50.1%.

Take `CCOc1ccc(Nc2ccnc3cc(Cl)ccc23)cc1`: the growth was 24.5%.

In the case of `COc1cc(/C=C2\CN(C)C/C(=C\c3cc(CN4CCCC4)c(O)c(OC)c3)C2=O)cc(CN2CCCC2)c1O`, the growth is 82%.

Turning to `CCOC(=O)c1cnc2c(C)cccc2c1Nc1ccc(C(C)=O)cc1`, the growth is -76.6% (active).

For the molecule `COc1cc(C(=O)O/N=C(\N)Cc2cccc3ccccc23)cc(OC)c1OC`, the growth was 27.6%.

Regarding `Nc1ncnc(N)c1NC(=O)c1ccc(OCc2ccccc2)cc1`, the growth is 104%.

For the molecule `O=C1C(=O)c2c(ccc3ccccc23)-c2ccccc21`, the growth was 9.44% (active).

On to `CCOC(=O)c1sc(-c2ccc(OS(=O)(=O)c3cccs3)c(C=O)c2)nc1C`, for which the growth was 22.5%.

`O=c1oc2ccc(F)cc2c(=O)n1-c1ccc(Cl)cc1F`: the growth was -5.38% (active).

Turning to `Cc1ccc(C)c(-c2csc(Nc3ccc(C)c(C)c3)n2)c1`, the growth was 62.3%.

As to `Nc1ccc(-n2c(=O)oc3ccc(Cl)cc3c2=O)c(Cl)c1`, the growth is -6.88% (active).

For the molecule `c1ccc(-c2ccc(-c3nc4ccccc4[nH]3)cc2)cc1`, the growth was 80.5%.

For `COc1ccc(-c2nc(-c3ccccn3)c(-c3ccccn3)n2CC(C)C)cc1OC1CCCC1`, the growth was 28.3%.

For `CN(C)c1ccc(N=Cc2ccc(N3CCOCC3)cc2)cc1`, the growth was 87.3%.
